Reference: PubChem BioAssay AID1259312 (Keith Lab, Institute of Cancer Science, University of …, 2017)
The whole screen tested about 4,500 compounds, of which about 200 (4.4%) were called active. Only a selection was taken, and actives are over-represented in it overall. A number with no mark means an inactive call.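 The calls were made as follows: active = cell survival measured by absorbance rises more than 2.5-fold over infected cells without compound; inactive = the rest.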

assay: survival after telomere uncapping, modulators, primary screen, cell-based (AID 1259312); settings: HCT116 + Ad-hTR-mut, MTT, 5 d; at 10 µM, hits give high values;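 also: virus expresses mutant telomerase RNA that uncaps telomeres and kills cells; compound added 2 days after infection so exposure lasts 3 days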

| SMILES | fold change |
| --- | --- |
| CC1=C(C2=C(C)C(C(C)C)C3=C(C(=O)C(O)C3O)C2O)C(O)C2=C(C(O)C(O)C2=O)C1C(C)C (stereo not drawn) | -1.99 |
| CC1(C)CCC[C@@]2(C)C1CCC1(C)OC(=O)CC12 (stereo partly drawn) | -3.56 |
| O=C(Nc1ccc2c(c1)OCCO2)C1CC(=O)N(C2CCCCC2)C1 (stereo not drawn) | -1.27 |
| OCc1ccccc1O[C@@H]1O[C@H](CO)[C@@H](O)[C@H](O)[C@H]1O | 1.37 |
| S=c1[nH]nc(-c2cccs2)n1-c1ccccc1 | -1.22 |
| Clc1cccc(N=Cc2cc3ccccc3nc2Cl)c1Cl | 3.42 (active) |
| NC(=O)NC(CCCN=C(N)N)C(=O)O (stereo not drawn) | -1.65 |
| COc1ccc(C=Nc2nonc2N)cc1 | -2.59 |
| O=c1c2ccccc2c2nc3c(c(-c4ccccc4)c12)c(=O)c1ccccc13 | -1.07 |
| N#C/C(=C\c1ccccc1/C=C(\C#N)c1ccc2c(c1)OCO2)c1ccc2c(c1)OCO2 | 1.78 |
| CC(C)=NNc1nccc2ccccc12 | -1.17 |
| O=C1CN(C(=O)CSC2CCS(=O)(=O)C2)c2ccccc2N1 (stereo not drawn) | -1.24 |
| NC(=S)NCCC[C@H](N)C(=O)O | 1.05 |
| O=[N+]([O-])c1cc(Cl)ccc1N1CCN(c2ccc(Cl)cc2[N+](=O)[O-])CC1 | 2.59 (active) |
| CCOc1ccc2c(c1)-c1c(ssc1=S)C(C)(C)N2 | 5.41 (active) |
| Nc1ccc(S(=O)(=O)Nc2ccccc2)cc1 | -1.09 |
| CCCN1CC=C2C(C#N)=C(N)C(C#N)(C#N)[C@H](c3ccsc3)[C@H]2C1 | 2.9 (active) |
| CCCOc1ccccc1N=c1ssc2c1-c1cc(C)c(C)cc1NC2(C)C | -3.58 |
| Cc1ccc(C2C(C#N)=C(N)OC3=C2C(=O)CCC3)o1 (stereo not drawn) | -2.21 |
| CC(=O)Nc1sc2c(c1C(=O)O)CCCC2 | 2.88 (active) |
| S=c1[nH]nc(CCc2ccccc2)n1Cc1ccccc1 | 1.25 |
| CCc1ccc(C(C2C(=O)CC(C)(C)CC2=O)C2C(=O)CC(C)(C)CC2=O)s1 | -2.62 |

| SMILES | fold change |
| --- | --- |
| O=C1NC(=S)N/C1=C/c1c(F)cccc1Cl | 1.33 |
| c1ccc2nc3c(nc2c1)[nH]c1ccccc13 | -1.56 |
| O=C(N=Nc1c(O)[nH]c2ccccc12)c1cc(-c2ccco2)[nH]n1 | inactive |
| COC(=O)C1=c2s/c(=C/c3ccncc3)c(=O)n2C(c2ccncc2)C(C#N)=C1N (stereo not drawn) | 1.32 |
| CCCCc1sc(-c2c(C#N)c(N)nc3c2CCCC3)cc1[N+](=O)[O-] | -2.22 |
| OCCN=Cc1c(O)ccc2ccccc12 | inactive |
| O=S(=O)(NCc1ccco1)c1ccc(Br)cc1 | 2.26 |
| CCc1ccc(C2C(C#N)=C(N)OC3=C2C(=O)CCC3)s1 (stereo not drawn) | 1.35 |
| Cc1cccc(N2CCC(N=CN3CCOCC3)=N2)c1 | 2.57 (active) |
| O=C1c2ccc([N+](=O)[O-])cc2C(=O)N1CNc1ccc2c(c1)oc1ccccc12 | 2.96 (active) |
| CN(C)c1ccc(/C=C2/SC(=S)NC2=O)cc1 | 2.2 |
| CC(=O)N/C(=N/c1nc(C)cc(C)n1)Nc1ccc(F)cc1F | inactive |
| N#CC1=C(N)n2c(s/c(=C\c3ccc(Cl)cc3)c2=O)=C(C#N)C1c1ccc(Cl)cc1 (stereo not drawn) | -1.6 |
| CC(C)N1C=C(Cc2ccc(F)cc2)C2=C(C1)C(c1ccc(F)cc1)C(C#N)=C(N)O2 (stereo not drawn) | 1.45 |
| OC(c1nc2ccccc2[nH]1)C(O)c1nc2ccccc2[nH]1 (stereo not drawn) | 3.31 (active) |
| O=C(O)CCCCCn1c(O)c(C2=c3cc(Br)ccc3=NC2=O)sc1=S | inactive |
| CCc1nnc(NC(=O)CN(C)CCC#N)s1 | -1.46 |
| Cc1cc2c(cc1C)-c1c(ssc1=Nc1ccc(S(N)(=O)=O)cc1)C(C)(C)N2 | -1.69 |
| COc1cc(OC)cc(C2SC(N)=C(C#N)C(N)=C2C#N)c1 (stereo not drawn) | -1.62 |
| N#Cc1c(C(F)(F)F)cc(-c2ccccc2)[nH]c1=S | -1.58 |
| COc1ccc(Br)cc1C1C(C#N)=C(N)SC(N)=C1C#N | -1.84 |
| CN(C(=O)CSC(=S)N1CCCC1)c1ccccc1 | 1.5 |

| SMILES | fold change |
| --- | --- |
| CCSCCOC(=O)C1=C(C)NC2=C(C(=O)CCC2)C1c1ccsc1 (stereo not drawn) | -1.16 |
| CCOC(=O)/C(C#N)=C/Nc1ccsn1 | 2.1 |
| O=c1[nH]c2ccc(N=Cc3ccc4c(c3)OCO4)cc2[nH]1 | 2.71 (active) |
| COc1ccc(C2Oc3ccccc3C3CC(c4ccccc4)=NN32)cc1 (stereo not drawn) | -1.84 |
| O=C1CCCN1c1ccc(S(=O)(=O)Nc2ccc3oc4c(c3c2)CCCC4)cc1 | 1.03 |
| NCCCNc1ccc(Cl)cc1[N+](=O)[O-] | -1.5 |
| O=S(=O)(NCC1CCCO1)c1ccc(Br)cc1 (stereo not drawn) | 3.1 (active) |
| N#Cc1cnn2cc([N+](=O)[O-])cnc12 | -1.15 |
| Cn1cccc1/C=C(/C#N)C(N)=O | 1.32 |
| O=[N+]([O-])c1ccccc1Nc1ccccc1 | 1.12 |
| CC1CCN(S(=O)(=O)c2ccc(Cl)cc2)CC1 | 1.93 |
| O=C(NC1CCCC1)c1ccc(COc2cc(Cl)ccc2Cl)o1 | -1.53 |
| S=c1[nH]nc(Cc2ccccc2)n1Cc1ccccc1 | 1.06 |
| O=c1cc(-c2cccc(O)c2)oc2cc(O)ccc12 | -1.53 |
| COc1ccc(CC2=CN(C)CC3=C2OC(N)=C(C#N)C3c2ccc(OC)cc2)cc1 (stereo not drawn) | 1.19 |
| Nc1ccc(N2CCCC2)c(C(F)(F)F)c1 | 1.69 |
| CCCN1CC2=C(OC(N)=C(C#N)C2c2ccc(SC)cc2)/C(=C/c2ccc(SC)cc2)C1 (stereo not drawn) | 5.06 (active) |
| O=C1NC(=O)/C(=C/c2ccc(-c3ccc(Br)c(Cl)c3)o2)N1 | -1.16 |
| COCCNS(=O)(=O)c1ccccc1 | -1.41 |
| c1ccc2cc(NCSCc3nc4ccccc4c4ccccc34)ccc2c1 | -1.54 |
| CSc1nc2ccccc2n1Cc1ccccc1Cl | 1.29 |
| CCOC(=O)CN(C1=NS(=O)(=O)c2ccccc21)c1ccccc1 | 1.02 |

| SMILES | fold change |
| --- | --- |
| CCOC(=O)C1=C(C(=O)OCC)SC(=C2C(=S)C(C)(C)N(C)c3ccc(C)cc32)S1 | -1 |
| O=S(=O)(c1cc(Cl)ccc1Cl)N1CCc2ccccc2C1 | 1.42 |
| N#CC1=C(N)C(C#N)=c2s/c(=C/c3ccc(Cl)cc3Cl)c(=O)n2C1c1ccc(Cl)cc1Cl (stereo not drawn) | -1.24 |
| CC(C)(C)c1[nH]nc2c1C1(C(=O)Nc3ccccc31)C(C#N)=C(N)O2 (stereo not drawn) | 4.19 (active) |
| O=S(=O)(Nc1nc2ccccc2nc1N1CCOCC1)c1ccccc1 | -1.42 |
| CCOc1ccc2c(c1)-c1c(sn(-c3ccc(OC)cc3)c1=S)C(C)(C)N2 | -1.06 |
| CCOC(=O)/C(C#N)=C\c1cccn1C | -3.87 |
| O=C(Nc1ccc(Cl)cc1)Nc1ccc(Cl)cc1Cl | -2.79 |
| O=C1CC(c2ccccc2)CC2=C1C(c1ccc(-c3ccccc3)cc1)Nc1ccccc1N2 (stereo not drawn) | 1.1 |
| CCOC(=O)c1c(N)sc(C(=O)N2CCCCC2)c1C | -1.62 |
| N#CC1=C(N)OC2=C(C(=O)CCC2)C1c1cc(F)ccc1F (stereo not drawn) | 2.83 (active) |
| O=[N+]([O-])c1ccc(Cl)c(S(=O)(=O)N2CCOCC2)c1 | 3.45 (active) |
| Cn1nnnc1SCC(=O)Nc1ccc(F)c(Cl)c1 | -2.05 |
| O=[N+]([O-])c1ccc(Cl)cc1SCCO | 3.06 (active) |
| CCCN(CCC)C(=O)C(=O)N(CCC)CCC | -1.09 |
| CCC1CCCCN1S(=O)(=O)c1ccc(Cl)cc1 (stereo not drawn) | -1.26 |
| c1ccc(CCn2c(-c3ccccc3)csc2=Nc2ccccc2)cc1 | -2.95 |
| COC(=O)C1=C(C(=O)OC)SC2(S1)C(C(=O)OC)=C(C(=O)OC)SC1=C2c2cc(OC)ccc2NC1(C)C | 1.52 |
| N=C1S/C(=C/c2cn[nH]c2-c2ccc(F)cc2)C(=O)N1c1nonc1N | -1.44 |
| Nc1nnc(SCc2ccc(Cl)cc2)s1 | 1.21 |
| C(=Nc1ccc2[nH]ncc2c1)c1ccc2c(c1)OCO2 | -2.04 |
| COc1ccc(OC)c(NS(=O)(=O)c2cc(Cl)ccc2Cl)c1 | 1.1 |

| SMILES | fold change |
| --- | --- |
| Brc1ccccc1-c1nnc(C(c2ccccc2)c2ccccc2)o1 | -1.33 |
| O=[N+]([O-])c1ccc(S(=O)(=O)n2cnc3ccccc32)cc1 | 3.41 (active) |
| Nc1ccc(N2CCOCC2)c(Br)c1 | -1.07 |
| Oc1ccc2ccccc2c1N=Nc1ccccc1 | inactive |
| CCCCCCCNC(=O)c1ccco1 | 1.1 |
| Cc1cc(NC(=O)c2n[nH]c(=O)c3ccccc23)no1 | -1.69 |
| COc1ccc(S(=O)(=O)N(CCO)C2CCCCC2)cc1 | 1.31 |
| CC1(C)CC2CC(C)(CN2S(=O)(=O)c2ccc(N)cc2)C1 (stereo not drawn) | -1.15 |
| Cc1c(Br)c([N+](=O)[O-])nn1CC(=O)O | 1.12 |
| NC(=O)c1c(NC(=O)C2COc3ccccc3O2)sc2c1CCCC2 (stereo not drawn) | -1.9 |
| O=c1cc(-c2ccc(O)cc2)oc2c(O)c(O)ccc12 | 1.16 |
| CCOC(=O)C1=C(C)OC(N)=C(C#N)C1c1cccs1 (stereo not drawn) | 2.09 |
| O=c1n(Cc2ccon2)c2ccccc2n1Cc1ccon1 | -2.68 |
| Cc1nc2ccccc2nc1NO | active |
| O=[N+]([O-])c1ccc(N=Cc2cc(Br)cc([N+](=O)[O-])c2O)cc1 | inactive |
| O=C(CCCOc1ccc(Cl)cc1Cl)Nn1cnnc1 | 2.83 (active) |
| O=c1/c(=C\c2ccco2)sc2nnc(-c3ccccc3)n12 | -1.37 |
| O=c1[nH]c2cc(NCCCO)c([N+](=O)[O-])cc2[nH]1 | -1.46 |
| O=c1[nH]c2ccccc2[nH]c1=O | 5 (active) |
| CN1CCN(c2nc3ccccc3nc2N2CCN(C)CC2)CC1 | 2.65 (active) |
